Screen size: about 5,500 compounds; about 2,000 (36%) were called active. Another 18% or so got no clear call; they are omitted. Cut-off read from the data, not from the text of the source: active = normalized growth mostly below about 0.91 (no sharp cut-off); inconclusive = no clear call, values can overlap the other calls; inactive = mostly above about 0.92. The list shows a part of the results.
Test: chemical genetic growth profiling, strain panel (AID 1159580);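 note: tested at 20 µM; growth read once vehicle control cultures reached saturation at 30 °C; 1 = growth at the plate median or of vehicle wells; lower values mean less growth of the strain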
Settings: S. cerevisiae deletion strains, growth OD

Measured: normalized growth

COc1ccc(C(=O)CSC2=NCCc3ccccc32)cc1
inactive: locus YAR019C, strain CDC15, stronger effect = lower value 0.975 | locus YBL105C, strain PKC1, stronger effect = lower value 0.982 | locus YBR135W, strain CKS1, stronger effect = lower value 0.959 | locus YBR136W, strain MEC1, stronger effect = lower value 0.978 | locus YBR160W, strain CDC28, stronger effect = lower value 0.974 | locus YDL017W, strain CDC7, stronger effect = lower value 0.98 | locus YDL028C, strain MPS1, stronger effect = lower value 0.97 | locus YDL101C, strain DUN1, stronger effect = lower value 0.976 | locus YDL108W, strain KIN28, stronger effect = lower value 0.968 | locus YDL132W, strain cdc53, stronger effect = lower value 0.974 | locus YDL214C, strain PRR2, stronger effect = lower value 0.999 | locus YDR052C, strain DBF4, stronger effect = lower value 0.983 | locus YDR054C, strain cdc34, stronger effect = lower value 0.978 | locus YDR226W, strain ADK1, stronger effect = lower value 0.971 | locus YDR477W, strain SNF1, stronger effect = lower value 1 | locus YER123W, strain YCK3, stronger effect = lower value 1.02 | locus YER133W, strain GLC7, stronger effect = lower value 1.01 | locus YFL009W, strain cdc4, stronger effect = lower value 0.968 | locus YFL029C, strain CAK1, stronger effect = lower value 0.972 | locus YFR003C, strain YPI1, stronger effect = lower value 0.979 | locus YFR019W, strain FAB1, stronger effect = lower value 1.04 | locus YFR028C, strain CDC14, stronger effect = lower value 0.982 | locus YGR040W, strain KSS1, stronger effect = lower value 1 | locus YGR052W, strain FMP48, stronger effect = lower value 1.13 | locus YGR092W, strain DBF2, stronger effect = lower value 0.984 | locus YHR030C, strain SLT2, stronger effect = lower value 1.01 | locus YHR079C, strain IRE1, stronger effect = lower value 1 | locus YHR082C, strain KSP1, stronger effect = lower value 1.04 | locus YHR205W, strain SCH9, stronger effect = lower value 0.938 | locus YIL147C, strain SLN1, stronger effect = lower value 0.971 | locus YJL095W, strain BCK1, stronger effect = lower value 0.969 | locus YJL128C, strain PBS2, stronger effect = lower value 0.951 | locus YJL157C, strain FAR1, stronger effect = lower value 0.995 | locus YJR016C, strain ILV3, stronger effect = lower value 0.972 | locus YJR066W, strain TOR1 (second series), stronger effect = lower value 1 | locus YJR066W, strain TOR1, stronger effect = lower value 0.985 | locus YKL048C, strain ELM1, stronger effect = lower value 1.03 | locus YKL067W, strain YNK1, stronger effect = lower value 0.997 | locus YKL101W, strain HSL1, stronger effect = lower value 0.98 | locus YKL193C, strain SDS22, stronger effect = lower value 0.966 | locus YKL203C, strain TOR2, stronger effect = lower value 1.05 | locus YLR113W, strain HOG1, stronger effect = lower value 0.99 | locus YLR133W, strain CKI1, stronger effect = lower value 1.01 | locus YLR403W, strain SFP1, stronger effect = lower value 1.01 | locus YML070W, strain DAK1, stronger effect = lower value 1 | locus YMR001C, strain CDC5, stronger effect = lower value 0.962 | locus YMR205C, strain PFK2 (second series), stronger effect = lower value 0.998 | locus YMR277W, strain FCP1, stronger effect = lower value 0.968 | locus YNL006W, strain LST8, stronger effect = lower value 0.969 | locus YNL020C, strain ARK1, stronger effect = lower value 1.02 | locus YNL161W, strain CBK1, stronger effect = lower value 0.964 | locus YNL183C, strain NPR1, stronger effect = lower value 0.977 | locus YNL207W, strain RIO2, stronger effect = lower value 0.977 | locus YNL222W, strain SSU72, stronger effect = lower value 0.976 | locus YNL307C, strain MCK1 (second series), stronger effect = lower value 1.02 | locus YOL078W, strain AVO1, stronger effect = lower value 0.966 | locus YOL136C, strain PFK27, stronger effect = lower value 1.02 | locus YOR061W, strain CKA2, stronger effect = lower value 0.967 | locus YOR119C, strain RIO1, stronger effect = lower value 1.07 | locus YOR231W, strain MKK1, stronger effect = lower value 0.966 | locus YOR329C, strain SCD5, stronger effect = lower value 0.982 | locus YPL031C, strain PHO85, stronger effect = lower value 0.997 | locus YPL153C, strain RAD53, stronger effect = lower value 1 | locus YPL204W, strain HRR25, stronger effect = lower value 1.02 | locus YPL209C, strain IPL1, stronger effect = lower value 0.973 | locus YPL256C, strain CLN2, stronger effect = lower value 1.07 | locus YPR025C, strain CCL1, stronger effect = lower value 0.97 | locus YPR106W, strain ISR1, stronger effect = lower value 0.986 | locus YPR111W, strain DBF20, stronger effect = lower value 0.97 | strain NNK1, stronger effect = lower value 0.995 | strain TSCII, stronger effect = lower value 0.964

Reference: PubChem BioAssay AID1159580 (chemical genetic matrix, 2015)
